# “And” between values parts separate entries of the source, which are not always exact repeats. Equal values may be shown once. This is part of a sample that, as a whole, favours compounds with a hit. Of some 83,000 tested, about 20% had one in any assay.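 Compound tested at a single concentration for 48 hours in 96-well plates; a percent growth value below 10 was scored as active.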 Values without a mark were called inactive. The source made the active and inactive calls.
# System: MDA-MB-468 breast
# Test: NCI-60 one-dose screen, 48 h (100 = growth as untreated, 0 = no growth, -100 = all killed)
# Details: 10 µM unless noted
row,SMILES,growth
1,CC(=O)c1cccc(NS(=O)(=O)c2cccc(C(=O)Nc3ccc(Br)cc3)c2)c1,1.14% [25 µM] (active)
2,CC(=O)NC1=C(C#N)C(c2ccccc2Cl)c2c(ccc3ccccc23)O1 (centres undefined),14%
3,CCn1c2c(c3ccccc31)SC1c3cccn3CCN1C2=S (centres undefined),-1.66% (active)
4,C/C(=N/NC(N)=S)C(=O)O,39.2%
5,COc1ccc(-c2cc(NC(=O)Nc3ccc4ncsc4c3)no2)cc1,99.2%
6,C=C(C)[C@@H]1CC[C@]2(N=C=O)CC[C@]3(C)[C@H](CC[C@@H]4[C@@]5(C)Cc6c([nH]c7ccccc67)C(C)(C)[C@@H]5CC[C@]43C)[C@@H]12,92.5%
7,COc1cc(-c2nn(C(C)(C)C)cc2-c2ccnc(NCCCNS(=O)(=O)c3ccc(C)cc3)n2)ccc1Cl,79%
8,O=C(O)c1cn(C2CC2)c2cc(N3CCN(C(=O)CSc4nc(NS(=O)(=O)c5ccccc5)cc(=O)[nH]4)CC3)c(F)cc2c1=O,98.7%
9,O=C(/C=C/c1cn(-c2ccccc2)nc1-c1ccccc1)CCC(=O)NO,101%
10,O=S(=O)(O)CC(O)CN1CCN(CCO)CC1 (centres undefined),105%
11,Nc1ncnc2c1ncn2C1CC(O)C(CO)O1 (centres undefined),113% and 99.9%
12,O=C1/C(=C/c2cccc(F)c2)Cc2ccccc21,107%
13,Clc1cccc(/C=N/Nc2nc(N/N=C/c3cccc(Cl)c3)nc(N3CCCCC3)n2)c1,76.3%
14,CC(=O)N(CCCCCCN(C(C)=O)C(C)=O)C(C)=O,99.2% [100 µM]
